Here are results for 5 compounds from ChEMBL document CHEMBL1961873, “Compounds: GSK PKIS; Assays: Nanosyn kinase panel” (2012).

The structures appear in SMILES notation.

Test [1] deals with T1, Tyrosine-protein kinase ITK/TSK (Homo sapiens) (UniProt Q08881).
T1 sequence (whole entry): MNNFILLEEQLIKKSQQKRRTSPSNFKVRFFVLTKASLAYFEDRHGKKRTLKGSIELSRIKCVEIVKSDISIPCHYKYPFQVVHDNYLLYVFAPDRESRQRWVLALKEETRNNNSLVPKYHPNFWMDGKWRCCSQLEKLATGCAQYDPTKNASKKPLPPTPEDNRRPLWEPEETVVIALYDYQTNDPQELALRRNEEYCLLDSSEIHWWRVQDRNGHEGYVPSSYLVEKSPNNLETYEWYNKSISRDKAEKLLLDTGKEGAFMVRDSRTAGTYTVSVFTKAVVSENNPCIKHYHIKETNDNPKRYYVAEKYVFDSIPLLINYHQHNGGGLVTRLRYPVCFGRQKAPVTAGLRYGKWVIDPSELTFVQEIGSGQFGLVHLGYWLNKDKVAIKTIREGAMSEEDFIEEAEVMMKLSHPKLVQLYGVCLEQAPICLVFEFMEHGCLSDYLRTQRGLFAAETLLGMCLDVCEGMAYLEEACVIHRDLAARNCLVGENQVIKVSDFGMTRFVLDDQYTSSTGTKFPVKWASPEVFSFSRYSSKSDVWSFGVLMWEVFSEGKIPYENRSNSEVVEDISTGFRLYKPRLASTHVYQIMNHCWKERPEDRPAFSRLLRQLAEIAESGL
The note with it: at 1 µM.

In test [2] the target is Tyrosine-protein kinase JAK1 (Homo sapiens) (UniProt P23458). To be noted: at 0.1 µM.
Tyrosine-protein kinase JAK1 (Homo sapiens), sequence (P23458 whole entry): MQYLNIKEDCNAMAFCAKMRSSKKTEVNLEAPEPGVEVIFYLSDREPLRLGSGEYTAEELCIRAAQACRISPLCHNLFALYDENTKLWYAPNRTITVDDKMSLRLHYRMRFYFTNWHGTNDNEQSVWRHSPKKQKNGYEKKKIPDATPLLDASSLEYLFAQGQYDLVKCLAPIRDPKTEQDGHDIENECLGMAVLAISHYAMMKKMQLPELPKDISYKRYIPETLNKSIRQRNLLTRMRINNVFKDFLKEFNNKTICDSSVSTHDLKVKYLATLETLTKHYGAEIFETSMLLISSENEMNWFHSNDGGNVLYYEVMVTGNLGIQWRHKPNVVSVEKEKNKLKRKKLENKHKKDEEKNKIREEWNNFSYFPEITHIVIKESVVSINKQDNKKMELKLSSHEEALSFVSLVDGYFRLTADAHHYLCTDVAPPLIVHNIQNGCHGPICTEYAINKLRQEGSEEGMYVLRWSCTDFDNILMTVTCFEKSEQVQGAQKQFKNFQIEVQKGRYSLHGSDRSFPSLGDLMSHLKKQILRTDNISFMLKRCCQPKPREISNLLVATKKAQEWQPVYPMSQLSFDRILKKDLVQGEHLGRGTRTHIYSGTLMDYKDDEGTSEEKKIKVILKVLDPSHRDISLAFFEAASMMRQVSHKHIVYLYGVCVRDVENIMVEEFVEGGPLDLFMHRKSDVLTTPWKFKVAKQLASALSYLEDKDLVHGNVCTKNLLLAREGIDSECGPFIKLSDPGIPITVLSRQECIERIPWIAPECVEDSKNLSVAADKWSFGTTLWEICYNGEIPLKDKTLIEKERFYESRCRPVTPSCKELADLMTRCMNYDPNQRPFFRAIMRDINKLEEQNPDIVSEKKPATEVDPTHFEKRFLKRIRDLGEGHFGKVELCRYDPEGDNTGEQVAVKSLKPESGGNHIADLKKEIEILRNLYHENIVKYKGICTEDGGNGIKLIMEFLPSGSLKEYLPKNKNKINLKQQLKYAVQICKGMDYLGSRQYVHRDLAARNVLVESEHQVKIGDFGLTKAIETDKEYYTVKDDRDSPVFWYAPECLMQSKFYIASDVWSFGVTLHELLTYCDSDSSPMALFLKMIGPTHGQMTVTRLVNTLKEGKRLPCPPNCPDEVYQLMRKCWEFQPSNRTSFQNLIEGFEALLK
The target is the same in test [3]. The note with it: at 1 µM.
Test [4] addresses Tyrosine-protein kinase JAK2 (Homo sapiens) (UniProt O60674). The note with it: at 0.1 µM.
For test [5] the target is unchanged. To be noted: at 1 µM.
Test [6] has as its target T2, Tyrosine-protein kinase JAK3 (Homo sapiens) (UniProt P52333).
T2 sequence (whole entry): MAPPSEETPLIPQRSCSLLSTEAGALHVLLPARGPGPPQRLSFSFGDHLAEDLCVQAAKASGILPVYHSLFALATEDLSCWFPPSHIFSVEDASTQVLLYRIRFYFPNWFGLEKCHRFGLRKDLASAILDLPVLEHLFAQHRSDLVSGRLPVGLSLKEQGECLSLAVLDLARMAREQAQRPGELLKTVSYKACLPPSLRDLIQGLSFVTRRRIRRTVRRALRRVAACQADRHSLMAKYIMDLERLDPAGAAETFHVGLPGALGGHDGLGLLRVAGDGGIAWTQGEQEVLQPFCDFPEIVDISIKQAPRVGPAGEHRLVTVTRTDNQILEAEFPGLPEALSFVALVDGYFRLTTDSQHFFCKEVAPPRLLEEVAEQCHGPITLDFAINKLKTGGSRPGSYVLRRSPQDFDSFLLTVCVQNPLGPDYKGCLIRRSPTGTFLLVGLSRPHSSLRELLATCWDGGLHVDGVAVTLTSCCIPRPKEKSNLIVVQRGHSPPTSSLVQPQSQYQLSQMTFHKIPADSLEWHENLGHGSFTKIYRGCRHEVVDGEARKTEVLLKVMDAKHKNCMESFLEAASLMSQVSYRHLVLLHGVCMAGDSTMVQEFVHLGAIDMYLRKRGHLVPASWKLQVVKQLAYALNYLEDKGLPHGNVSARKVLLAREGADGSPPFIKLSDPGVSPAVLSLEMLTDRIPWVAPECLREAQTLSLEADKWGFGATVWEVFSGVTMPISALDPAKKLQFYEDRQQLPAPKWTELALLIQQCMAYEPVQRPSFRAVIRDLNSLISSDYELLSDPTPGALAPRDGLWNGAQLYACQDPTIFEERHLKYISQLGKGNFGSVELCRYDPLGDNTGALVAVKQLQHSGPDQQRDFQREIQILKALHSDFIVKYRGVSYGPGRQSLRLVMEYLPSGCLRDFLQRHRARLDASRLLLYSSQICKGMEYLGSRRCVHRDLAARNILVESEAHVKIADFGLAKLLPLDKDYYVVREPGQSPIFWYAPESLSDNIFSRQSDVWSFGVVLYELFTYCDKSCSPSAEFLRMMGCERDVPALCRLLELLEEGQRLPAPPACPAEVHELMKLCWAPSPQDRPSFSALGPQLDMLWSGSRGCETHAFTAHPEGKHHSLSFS
The note with it: at 0.1 µM.

The target in test [7] is T2, Tyrosine-protein kinase JAK3 (Homo sapiens). To be noted: at 1 µM.
For test [8], the target named is Vascular endothelial growth factor receptor 2 (Homo sapiens) (UniProt P35968). To be noted: at 0.1 µM.
Test [9] has the same target. To be noted: at 1 µM.
For test [10], the target named is Mast/stem cell growth factor receptor Kit (Homo sapiens) (UniProt P10721). The note with it: at 0.1 µM.
Mast/stem cell growth factor receptor Kit (Homo sapiens), sequence (P10721 whole entry): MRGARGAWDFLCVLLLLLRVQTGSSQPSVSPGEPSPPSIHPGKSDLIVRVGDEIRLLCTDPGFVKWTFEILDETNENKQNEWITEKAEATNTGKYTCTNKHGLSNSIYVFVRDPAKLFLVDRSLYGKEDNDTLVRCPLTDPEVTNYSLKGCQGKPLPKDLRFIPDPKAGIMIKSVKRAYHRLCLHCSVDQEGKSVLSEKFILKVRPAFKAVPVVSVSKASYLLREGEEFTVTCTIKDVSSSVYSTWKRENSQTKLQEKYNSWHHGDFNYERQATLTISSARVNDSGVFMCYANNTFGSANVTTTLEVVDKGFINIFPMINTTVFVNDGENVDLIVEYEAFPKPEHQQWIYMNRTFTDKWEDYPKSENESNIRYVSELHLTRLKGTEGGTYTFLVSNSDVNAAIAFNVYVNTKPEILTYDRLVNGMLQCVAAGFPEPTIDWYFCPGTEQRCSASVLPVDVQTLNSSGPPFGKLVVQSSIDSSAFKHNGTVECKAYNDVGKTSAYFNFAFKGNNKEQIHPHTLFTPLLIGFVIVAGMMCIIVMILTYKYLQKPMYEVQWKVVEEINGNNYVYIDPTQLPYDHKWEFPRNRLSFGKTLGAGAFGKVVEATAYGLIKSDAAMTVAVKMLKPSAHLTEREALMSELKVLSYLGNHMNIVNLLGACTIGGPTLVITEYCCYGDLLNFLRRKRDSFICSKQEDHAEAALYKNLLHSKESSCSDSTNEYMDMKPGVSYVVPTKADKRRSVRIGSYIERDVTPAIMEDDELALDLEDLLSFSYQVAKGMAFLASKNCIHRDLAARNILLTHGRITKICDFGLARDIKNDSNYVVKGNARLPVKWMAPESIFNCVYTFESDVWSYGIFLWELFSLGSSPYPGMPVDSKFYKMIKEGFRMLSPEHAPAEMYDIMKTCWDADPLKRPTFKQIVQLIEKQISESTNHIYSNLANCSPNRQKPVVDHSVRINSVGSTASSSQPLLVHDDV
The target is the same in test [11]. To be noted: at 1 µM.
The subject of test [12] is Mast/stem cell growth factor receptor Kit (Homo sapiens), P10721 [D816V]. To be noted: at 0.1 µM.
Test [13] has the same test system. The note with it: at 1 µM.
In test [14] the test system is Mast/stem cell growth factor receptor Kit (Homo sapiens), P10721 [T670I]. The note with it: at 0.1 µM.
Mast/stem cell growth factor receptor Kit (Homo sapiens), P10721 [T670I], sequence (P10721 whole entry T670I): as the sequence (P10721 whole entry) above, with T670I counted along it
For test [15] the test system is unchanged. To be noted: at 1 µM.
In test [16] the test system is Mast/stem cell growth factor receptor Kit (Homo sapiens), P10721 [V560G]. The note with it: at 0.1 µM.
Mast/stem cell growth factor receptor Kit (Homo sapiens), P10721 [V560G], sequence (P10721 whole entry V560G): as the sequence (P10721 whole entry) above, with V560G counted along it
Test [17] shares this test system. To be noted: at 1 µM.
Test [18] addresses Tyrosine-protein kinase Lck (Homo sapiens) (UniProt P06239). The note with it: at 0.1 µM.
The target is the same in test [19]. The note with it: at 1 µM.
For test [20], the target named is Leukocyte tyrosine kinase receptor (Homo sapiens) (UniProt P29376). To be noted: at 0.1 µM.
Leukocyte tyrosine kinase receptor (Homo sapiens), sequence (P29376 whole entry): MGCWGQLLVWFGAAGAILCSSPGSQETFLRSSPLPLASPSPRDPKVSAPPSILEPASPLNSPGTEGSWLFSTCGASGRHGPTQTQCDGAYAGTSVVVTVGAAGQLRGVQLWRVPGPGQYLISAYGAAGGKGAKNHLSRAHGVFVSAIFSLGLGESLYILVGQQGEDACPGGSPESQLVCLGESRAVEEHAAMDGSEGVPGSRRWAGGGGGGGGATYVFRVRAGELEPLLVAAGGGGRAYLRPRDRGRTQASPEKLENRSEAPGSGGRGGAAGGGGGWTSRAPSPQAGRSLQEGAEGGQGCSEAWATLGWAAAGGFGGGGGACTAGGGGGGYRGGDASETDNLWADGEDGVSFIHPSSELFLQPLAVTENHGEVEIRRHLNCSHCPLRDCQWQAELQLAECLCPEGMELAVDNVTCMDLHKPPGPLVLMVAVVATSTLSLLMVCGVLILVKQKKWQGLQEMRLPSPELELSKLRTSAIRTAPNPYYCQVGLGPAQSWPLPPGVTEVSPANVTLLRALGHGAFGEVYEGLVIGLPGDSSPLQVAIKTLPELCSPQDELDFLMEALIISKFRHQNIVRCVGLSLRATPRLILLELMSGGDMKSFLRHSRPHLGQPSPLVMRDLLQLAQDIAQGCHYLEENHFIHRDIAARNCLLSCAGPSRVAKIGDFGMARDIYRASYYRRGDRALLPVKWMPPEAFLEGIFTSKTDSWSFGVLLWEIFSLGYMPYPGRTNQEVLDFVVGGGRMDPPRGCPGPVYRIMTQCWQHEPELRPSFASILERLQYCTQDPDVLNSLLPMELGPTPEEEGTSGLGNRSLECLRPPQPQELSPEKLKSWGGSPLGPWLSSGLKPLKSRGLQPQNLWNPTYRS

Tyrosine-protein kinase JAK2 (Homo sapiens), sequence (O60674 whole entry): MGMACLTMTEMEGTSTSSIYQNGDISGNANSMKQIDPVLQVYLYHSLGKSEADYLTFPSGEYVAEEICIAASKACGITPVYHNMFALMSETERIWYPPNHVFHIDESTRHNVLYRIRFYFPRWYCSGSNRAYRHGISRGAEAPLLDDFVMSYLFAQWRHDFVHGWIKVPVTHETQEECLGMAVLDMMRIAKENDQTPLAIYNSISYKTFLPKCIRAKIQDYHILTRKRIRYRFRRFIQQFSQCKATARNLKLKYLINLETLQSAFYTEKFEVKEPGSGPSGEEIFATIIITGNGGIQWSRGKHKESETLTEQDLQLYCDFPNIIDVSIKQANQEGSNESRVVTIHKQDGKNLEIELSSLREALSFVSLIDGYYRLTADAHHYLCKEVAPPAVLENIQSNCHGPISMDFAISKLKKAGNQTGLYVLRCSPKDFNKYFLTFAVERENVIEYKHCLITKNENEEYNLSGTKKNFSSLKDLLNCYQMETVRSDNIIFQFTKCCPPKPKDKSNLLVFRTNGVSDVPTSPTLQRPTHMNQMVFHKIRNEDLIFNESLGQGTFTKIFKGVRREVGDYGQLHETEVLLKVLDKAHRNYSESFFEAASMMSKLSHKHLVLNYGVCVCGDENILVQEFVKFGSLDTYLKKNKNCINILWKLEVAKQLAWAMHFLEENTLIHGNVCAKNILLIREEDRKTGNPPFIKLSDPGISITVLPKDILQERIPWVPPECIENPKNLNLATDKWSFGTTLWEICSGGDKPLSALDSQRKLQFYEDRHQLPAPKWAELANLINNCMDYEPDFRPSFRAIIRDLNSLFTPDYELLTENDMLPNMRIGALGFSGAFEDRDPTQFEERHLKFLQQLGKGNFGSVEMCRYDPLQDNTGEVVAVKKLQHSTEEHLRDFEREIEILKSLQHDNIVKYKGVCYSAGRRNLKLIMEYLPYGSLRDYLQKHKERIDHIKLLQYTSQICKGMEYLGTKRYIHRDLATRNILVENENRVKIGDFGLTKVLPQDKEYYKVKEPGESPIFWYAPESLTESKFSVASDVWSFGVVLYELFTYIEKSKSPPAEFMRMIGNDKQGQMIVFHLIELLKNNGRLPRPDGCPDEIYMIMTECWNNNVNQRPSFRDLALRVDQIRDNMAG
Tyrosine-protein kinase Lck (Homo sapiens), sequence (P06239 2-509 limits assumed): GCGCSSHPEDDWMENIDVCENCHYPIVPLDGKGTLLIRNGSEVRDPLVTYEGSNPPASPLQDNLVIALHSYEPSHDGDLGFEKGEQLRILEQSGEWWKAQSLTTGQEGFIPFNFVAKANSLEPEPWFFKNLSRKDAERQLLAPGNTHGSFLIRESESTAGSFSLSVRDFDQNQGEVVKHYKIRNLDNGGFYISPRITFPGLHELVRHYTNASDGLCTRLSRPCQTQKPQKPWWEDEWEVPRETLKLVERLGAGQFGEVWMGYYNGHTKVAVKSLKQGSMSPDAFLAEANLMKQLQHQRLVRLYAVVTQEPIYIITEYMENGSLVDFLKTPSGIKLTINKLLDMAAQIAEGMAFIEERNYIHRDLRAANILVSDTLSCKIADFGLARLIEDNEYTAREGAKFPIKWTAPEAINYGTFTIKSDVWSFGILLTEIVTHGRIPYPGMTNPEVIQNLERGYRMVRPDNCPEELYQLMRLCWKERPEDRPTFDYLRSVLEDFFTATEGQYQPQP
Mast/stem cell growth factor receptor Kit (Homo sapiens), P10721 [D816V], sequence (P10721 whole entry D816V): as the sequence (P10721 whole entry) above, with D816V counted along it

For the compound `Nc1ccc(C#Cc2cncnc2Nc2ccc(OCc3cccc(F)c3)c(Cl)c2)cc1`, the inhibition (as a rule, the relative decrease from the control value, in per cent) was 1.02% in test [1]; 0.18% in [2]; 0.58% in test [3]; 0.74% in test [4]; 0.43% in test [5]; -2.62% in [6]. For the same compound, the inhibition in [7] is -0.39%; in [8], 1.13%; in [9] it was 5.84%; in test [10] it was 5.48%; in test [11], 5.56%; in test [12], 2.12%. Also, the inhibition is 3.81% in test [13]; 1.88% in [14]; 3.05% in [15]; -3.03% in test [16]; -1.6% in test [17]; 2.57% in [18]. Moreover, the inhibition was 4.92% in test [19] and 3.5% in [20].

For `COc1cccc(-n2nc(C)c3c(N/N=C(\C)c4ccncc4)ncnc32)c1`, the inhibition in test [1] is -0.01%; in test [2], 0.91%; in [3], 4.07%; in test [4], -0.64%; in test [5] it was 1.79%; in test [6] it was -1.14%. Further, the inhibition in test [7] was 0.38%; in test [8], 1.62%; in test [9], 4.01%; in [10], 1.56%; in test [11], 2.68%; in test [12] it was -0.3%. Further, the inhibition in test [13] was -0.84%; in [14] it was -1.32%; in test [15], 0.13%; in test [16], 2.07%; in test [17] it was 0.19%; in test [18], 0.65%. Besides, the figures for the inhibition in test [19] and in [20] were 2.98% and 1.52%, respectively.

As to `COc1cccc(-n2ncc3c(N/N=C/c4ccc(S(C)(=O)=O)cc4)ncnc32)c1`, the inhibition in test [1] is 0.29%; in [2] it was 1.39%; in test [3], 6.92%; in test [4] it was 1.22%; in test [5], 11.5%; in test [6] it was -4.07%. Moreover, the inhibition was found to be 5.53% in test [7]; 31.4% in [8]; 66.4% in test [9]; 16% in test [10]; 61.6% in [11]; 1.61% in [12]. For the same compound, the inhibition was 9.23% in test [13]; 7.49% in [14]; 44.8% in test [15]; 1.83% in [16]; 7.89% in [17]; 37.7% in [18]. Moreover, the inhibition stood at 73.9% in [19] and 1.43% in [20].

Consider `NS(=O)(=O)c1ccc(Nc2cc(-c3cccc(O)c3)n[nH]2)cc1`, for which the inhibition was 4.07% in [1]; 4.66% in test [2]; 7.23% in test [3]; 1.41% in [4]; 1.95% in test [5]; -1.44% in test [6]. Further, the inhibition is 1.25% in test [7]; 9.9% in test [8]; 19.2% in test [9]; 33.2% in test [10]; 83.7% in test [11]; 3.6% in [12]. In addition, the inhibition in test [13] came to 4.78%; in [14], 4.57%; in test [15] it was 4.81%; in [16] it was 4.28%; in test [17], 25.4%; in [18] it was 1.64%. For the same compound, the inhibition in [19] was 4.8%; in test [20], 2.99%.

As for `COC(=O)c1ccc2c(c1)C(=Cc1cc(Br)c(O)c(Br)c1)C(=O)N2`, the inhibition in [1] was determined as 3%; in [2] it was 3.26%; in test [3], 12.2%; in test [4] it was 1.7%; in test [5], 6.21%; in test [6] it was 1.39%. Further, the inhibition in test [7] was 7.25%; in [8], 3.9%; in test [9] it was 24.5%; in [10], 3.84%; in test [11], 16.2%; in test [12], -0.82%. The inhibition was 4.08% in [13]; 2% in test [14]; 2.74% in [15]; -3.35% in test [16]; 0.2% in test [17]; 5.24% in test [18]. Besides, the inhibition in [19] stood at 15.3%; in [20], 6.76%.
